From PubChem BioAssay
A selection: hits, their analogues and other compounds. The true share with any hit is near 12%.
L3MBTL1 inh: qHTS Assay for the Inhibitors of L3MBTL1; actives 0.66% (n = 230,000); Potency, µM (highest dose often 57.1 µM), without a hit: at the top dose activity, negative = inhibition, actives largely listed as inhibitors; AlphaScreen L3MBTL1–H3K9me1 peptide binding; Lethal(3)malignant brain tumor-like protein 1 (Homo sapiens), Q9Y468; note: % is set by controls: 0 for no effect and ±100 for the full control effect; nearly all actives have a fitted effect of over 60% in size
Target sequence (Q9Y468 whole entry, looked up): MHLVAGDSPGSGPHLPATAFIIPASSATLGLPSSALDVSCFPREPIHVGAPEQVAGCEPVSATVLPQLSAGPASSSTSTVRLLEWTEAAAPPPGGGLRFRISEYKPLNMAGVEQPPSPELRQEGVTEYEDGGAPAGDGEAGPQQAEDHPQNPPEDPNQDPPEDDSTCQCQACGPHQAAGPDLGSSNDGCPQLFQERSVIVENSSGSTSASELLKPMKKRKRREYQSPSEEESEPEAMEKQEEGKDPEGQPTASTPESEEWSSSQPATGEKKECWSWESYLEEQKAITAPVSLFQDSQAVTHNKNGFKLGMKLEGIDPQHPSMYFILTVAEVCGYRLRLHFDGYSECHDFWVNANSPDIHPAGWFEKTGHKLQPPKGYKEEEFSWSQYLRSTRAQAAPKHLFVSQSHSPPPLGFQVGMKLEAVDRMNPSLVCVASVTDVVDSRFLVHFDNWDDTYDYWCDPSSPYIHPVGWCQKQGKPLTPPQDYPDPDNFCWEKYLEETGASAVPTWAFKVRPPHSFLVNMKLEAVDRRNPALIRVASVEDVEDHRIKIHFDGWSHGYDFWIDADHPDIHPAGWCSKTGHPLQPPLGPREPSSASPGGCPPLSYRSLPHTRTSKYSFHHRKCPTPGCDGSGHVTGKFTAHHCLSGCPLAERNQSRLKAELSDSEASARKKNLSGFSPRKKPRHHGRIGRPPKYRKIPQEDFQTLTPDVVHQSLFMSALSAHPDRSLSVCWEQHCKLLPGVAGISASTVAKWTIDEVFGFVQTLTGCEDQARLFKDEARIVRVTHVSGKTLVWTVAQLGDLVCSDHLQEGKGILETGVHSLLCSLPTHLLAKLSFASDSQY
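First, the protein-peptide complex forms for 30 min at room temperature (L3MBTL1 50 nM, biotinylated H3K9me1 peptide 75 nM). Next, compounds are pin-transferred and incubated 30 min. Finally, AlphaScreen beads are added and read after 30 min.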
JMJD2A Tudor inh: qHTS Assay for Inhibitors of JMJD2A-Tudor Domain; Potency, µM (top dose mostly 114 µM), without a hit: at the top dose activity change, negative = inhibition, hits mostly inhibitors; Lysine-specific demethylase 4A (Homo sapiens), O75164; AID 504339, 2011; AlphaScreen JMJD2A-Tudor / H3K4me3 peptide binding; actives 4.4% (n = 390,000); note: % is set by controls: 0 for no effect and ±100 for the full control effect; nearly all actives have a fitted effect of over 50% in size
Sfp inh: qHTS Assay for Inhibitors of Bacillus subtilis Sfp phosphopantetheinyl transferase (PPTase). 4'-phosphopantetheinyl transferase ffp (Bacillus subtilis), Q9F4F7. Biochemical Sfp PPTase activity, qHTS. Potency, µM, for the others: largest response in the series, negative = inhibition, hits mostly inhibitors. actives 3.5% (n = 310,000);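 note: the enzyme is Sfp with the accession as filed and its product quenches rhodamine fluorescence; 0% = enzyme reaction without inhibitor and -100% = no enzyme wells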
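Sfp 15 nM + cpd, 15 min RT; start w/ rhodamine-CoA 5 uM, BHQ-2-YbbR 12.5 uM (final); 50 mM Hepes pH 7.6, 10 mM MgCl2, 0.01% NP-40, 0.01% BSA; read 525/598 nm at 0 and 30 min.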
G9a inh: qHTS Assay for Inhibitors of Histone Lysine Methyltransferase G9a. Potency, µM (highest dose often 102 µM), without a hit: top-dose activity, negative = inhibition, usual class: inhibitors. Histone-lysine N-methyltransferase EHMT2 (Homo sapiens), Q96KQ7. actives 8.8% (n = 350,000). G9a H3K9 monomethylation, AlphaScreen, 2 h; note: % is set by controls: 0 for no effect and ±100 for the full control effect; nearly all actives have a fitted effect of over 75% in size
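G9a (20 nM) preincubated 15 min RT with compounds, then 500 nM biotinylated H3K9 peptide and 20 uM SAM added; 2 h RT reaction. Monomethyl-H3K9 product detected by AlphaScreen with anti-H3K9me1 antibody, streptavidin donor and anti-rabbit IgG acceptor beads.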
BAZ2B block: qHTS Assay for Inhibitors of BAZ2B | actives 4.4% (n = 360,000) | Potency, µM (highest dose often 114 µM), inactives show at the top dose activity change, negative = inhibition, actives largely listed as inhibitors | AlphaScreen BAZ2B-H3K14Ac peptide displacement; note: % is set by controls: 0 for no effect and ±100 for the full control effect; nearly all actives have a fitted effect of over 60% in size
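BAZ2B 50 nM plus b-H3(5-23)K14Ac 50 nM, PBS pH 7.4/0.01% Tween-20, 30 min RT; compound added (max 110 uM), 30 min RT; streptavidin donor/Ni-chelate acceptor beads 10 ug/mL final, 20 min dark; AlphaScreen read.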
HP1b chromo inh: HTS for Inhibitors of HP1-beta Chromodomain Interactions with Methylated Histone Tails; AlphaScreen HP1-beta / biotin-H3K9me3 peptide binding; Potency, µM (highest dose often 114 µM), without a hit: top-dose activity change, negative = inhibition, most hits filed as inhibitors; actives 0.56% (n = 390,000); AID 540317, 2011; note: nearly all actives have a fitted effect of over 70% in size
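AlphaScreen: HP1-beta (50 nM) preformed 30 min with biotin-H3(1-18)K9me3 peptide (50 nM) in PBS pH 7.4, 0.01% Tween-20. Compound added for 30 min at RT, then streptavidin donor/nickel chelate acceptor beads (10 ug/mL) for 30 min.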
Starred values were filed as active, the others as inactive; u = inconclusive; x = not tested or not shown; [ ] = another dose, or the depositor's remark. Calls come from the whole dose curve; as a rule, active = well fitted curve in the direction sought with a large enough effect; inconclusive = small, poorly fitted or top-dose-only effect, or another doubt; inactive = no such curve, though single readings can be large; an effect the other way counts as inactive or inconclusive. Potency is the fitted concentration of half-maximal effect.

SMILES	L3MBTL1 inh	JMJD2A Tudor inh	Sfp inh	G9a inh	BAZ2B block	HP1b chromo inh
CCCCn1c(N)c(N(CCOC)C(=O)CSCc2ccc(C)cc2)c(=O)[nH]c1=O	2%	-11%	x	45µM*	6%	46%
Cc1ccc(NCc2n[nH]c(=S)n2-c2ccccc2)cc1	-7%	u	u	1.6µM*	u	-18%
CCN(Cc1ccccc1)C(c1cc2ccc(C)cc2[nH]c1=O)c1nnnn1CCOC (configuration not stated)	x	-3%	14%	35µM*	-31%	15%
COC(=O)c1ccc(NC(=O)CSc2nnc(C)n2-c2ccccc2)cc1	x	-15%	-27%	-48%[59 µM]	-6%	16%
C=CCC(C)(NCc1ccccc1)C(=O)OCC (configuration not stated)	x	x	-27%	x	x	x
CCOC(=O)c1cc(-c2ccccc2)sc1NC(=O)c1ccc(OC)c(OC)c1	3%	u	32µM*	3.5µM*	9%	u
NC(=O)c1sc(=S)n2c1[nH]c(=O)c1sccc12	0%	u	40µM*	18µM*	-23%	-9%
CCn1c(C(C)NC(=O)c2cccs2)n[nH]c1=S (configuration not stated)	-7%	7.1µM*	-12%	13µM*	-5%	9%
Cc1ccc(-c2noc(CNC(=O)c3ccccc3)n2)cc1	x	-14%	x	1%[59 µM]	0%	6%
COc1ccc(C)cc1NC(=O)Nc1ccccc1OCc1cc(=O)n2ccccc2n1	x	-9%	x	13%[59 µM]	8%	18%[57 µM]
C#CCOc1ccc(/C=C2/C(=O)ON=C2C)cc1Cl	x	13µM*	u	35µM*	-4%	-5%
O=C(COc1ccccc1/C=C\c1nc(O)c([N+](=O)[O-])c(=O)[nH]1)Nc1ccccc1	-21%	-22%	-5%	50µM*	u	-10%
COCCn1c(-c2ccccc2F)n[nH]c1=S	2%	35µM*	-1%	u	22%	44%
COc1ccccc1OC(C)C(=O)Nc1cccc(-c2nc3ccccc3s2)c1 (configuration not stated)	x	0%	x	8.9µM*	2%	18%
O=C(C=Cc1ccco1)c1ccco1	x	-21%	x	x	x	-1%
CC(C)(C)C#CCn1c(/C=[N+](\[O-])C2CCCCC2)nc2ccccc21	-18%	u	7%	x	50µM*	24%
Clc1ccccc1OCCCCN1CCNCC1	-5%	3.2µM*	u	x	28µM*	u
O=C(C1CCCN(S(=O)(=O)c2cccc3nonc23)C1)N1CCN(c2cccc(C(F)(F)F)c2)CC1 (configuration not stated)	x	-24%	x	u	u	-1%
Cn1c(=O)oc2cc(S(=O)(=O)NC(Cc3ccccc3)C(=O)Nc3ccc(F)c(Cl)c3)ccc21 (configuration not stated)	x	-14%	x	0%[59 µM]	-12%	14%
Cc1ccc2c(c1)sc1nc(=O)n(-c3ccccc3)c(=O)n12	-2%	-5%	-15%	28%	2%	23%
COC(=O)C1=C(C(=O)OC)[C@@H]2N(C)c3ccccc3[C@@]23C[C@@H](C(=O)OC)N(S(=O)(=O)c2ccc(C)cc2)C3=N1	x	x	16%	x	x	x
CCC(CO)Oc1cc(NCc2ccncc2)c2ncn(C(C)C)c2c1 (configuration not stated)	-1%	-36%	x	x	x	52%
CC(Oc1ccccc1Cl)C(=O)Nc1ccc(S(=O)(=O)Nc2nccs2)cc1 (configuration not stated)	-4%	u	x	56µM*	-9%	-21%
CC1=NN(c2ccccc2)C(=O)C1N=Nc1ccc(S(N)(=O)=O)cc1 (configuration not stated)	37%	-21%	u	u	-12%	45%
COC(=O)c1ccc(OC(=O)CS(=O)c2ccccc2[N+](=O)[O-])cc1 (configuration not stated)	7%	-3%	-11%	x	-10%	32%
SMILES	L3MBTL1 inh	JMJD2A Tudor inh	Sfp inh	G9a inh	BAZ2B block	HP1b chromo inh
Cc1c(NC(=S)NC(=O)c2ccc(-c3ccc(Cl)cc3)o2)cccc1C(=O)O	x	-22%	-29%	45µM*	-27%	9%
CCOC(=O)c1scc(-c2ccccc2)c1S(=O)(=O)N1CCN(c2ccccc2OC)CC1	x	-18%	x	-6%[59 µM]	-37%	-1%
Cc1ccc(S(=O)(=O)N2[C@@H](c3ccccc3)C(C(=O)O)=CC[C@H]2c2ccc(Cl)c(Cl)c2)cc1	3%	-14%	x	24%[2.33 µM]	u	30%
O=C(O)[C@H](Cc1ccccc1)NC(=O)N1CCC(Cc2ccccc2)CC1	x	-3%	17%	14µM*	-15%	1%[57 µM]
Cc1ccc(N2CCN(C(=O)Cn3ncc4c([nH]c5ccc(C)cc54)c3=O)CC2)c(C)c1	x	-14%	x	-17%[59 µM]	9%[57.1 µM]	21%
COC(=O)c1ccccc1NC(=O)Cn1c(CCC(=O)O)ccc1-c1cccs1	x	-29%	56µM*	u	-27%	-4%
Cc1cnn(C(=S)NCC2CCCO2)c1 (configuration not stated)	-6%	4.5µM*	-25%	32µM*	-2%	47%
CCn1cc(C(=O)O)c(=O)c2cnc(N3CCN(C(=S)Nc4ccccc4Cl)CC3)nc21	2%	-2%	18%	56µM*	-4%	6%
O=C(O)Cc1ccc2[nH]c3ccc(CC(=O)O)cc3c2c1	-13%	-30%	-4%	u	-31%	30%
CCCCN(CC)CCCNC(=O)CCN1N=C(c2ccc(OC)cc2)CCC1=O	x	-2%	x	2%[59 µM]	8%	-6%
CCOC(=O)c1cccc(NC(=O)NC(C)c2c(-n3cccc3)sc3c2CCN(C)C3)c1 (configuration not stated)	x	u	x	u	u	6%
CCc1c(C)sc2c1CCN(C(=O)Nc1ccccc1Cl)C2c1ccc(OC)cc1 (configuration not stated)	x	-11%	x	4%[12.7 µM]	-23%	21%
COc1ccc(/C=C2/SC(=S)N(CCCC(=O)Nc3ccccc3C(=O)O)C2=O)cc1	x	u	27%	79µM*	u	-32%
CCOc1ccc(NC2=NCC(=O)N2CCc2ccccc2)cc1	-7%	-6%	-1%	u	79µM*	23%
O=C(CSc1nnc(CNC(=O)c2ccc(F)cc2)o1)Nc1nccs1	x	-35%	2%	x	79µM*	35%
CCOC(=O)C1CCN(Cc2ccccn2)CC1	1%	x	u	1.8µM*	50µM*	x
COc1cccc(-c2ccc3ncnc(NCc4cnc(C)cn4)c3c2)c1	x	x	8%	-38%[0.501 µM]	x	x
